Screens (PubChem BioAssay)
Casp7 inh: blocks human caspase-7 allosterically or competitively | P55210 | recombinant caspase-7, Ac-DEVD-AFC fluorescence rate | Potency, µM (series often up to 57.5 µM), usual class: inhibitors | 75,000 compounds, 0.02% hits; active = well fitted inhibition curve with a large enough effect in the main read-out, with a control signal flat, not every such curve was filed as active; inconclusive = small, poorly fitted or top-dose-only effect, or a change in a side signal
USP2a inhib: USP2a (human) protease inhibition; O75604; USP2a enzymatic assay, qHTS inhibition; Potency, µM (series often up to 38.3 µM), actives largely listed as inhibitors; 60,000 compounds, 0.1% hits; AID 927; also: nearly all actives have a fitted effect of over 60% in size
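Coupled readout: USP2-cleaved Ub-PLA2 (20nM final) turns over NBD C6-HPC (20uM final), Ex 460nm/Em 535nm after 2.5 h, time-zero read flagging artifacts. Enzyme (20nM final, pH 8.0 Tris) given 30 min RT with compound first; NEM defines full inhibition.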
TSHR ag: agonists of human thyroid stimulating hormone receptor; P16473; HEK293-CNG-TSHR cells (CNG channel as cAMP sensor), membrane potential dye, cAMP; Potency, µM (highest dose often 57.1 µM), hits mostly activators; 73,000 compounds, 0.48% hits; active = well fitted activation curve with a large enough effect in the main read-out, with a control signal flat, not every such curve was filed as active; inconclusive = small, poorly fitted or top-dose-only effect, or a change in a side signal; inactive = no such curve, though single readings can be large or run the other way; reference of the percent scale not stated here;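 also: the control signal comes from parental cells without the receptor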
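HEK 293 cells stably expressing TSHR and a cAMP-gated CNG channel; parental CNG-only cells as counterscreen. Cells preloaded 60 min with membrane potential dye plus 100 uM RO 20-1724, then compound 30 min; fluorescence read at 590 nm.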
HEK293 cAMP cs: raises cAMP in parental HEK293 cells, TSHR agonist counter-screen | Potency, µM (top dose mostly 57.1 µM), actives largely listed as activators | parental HEK293 CNG cAMP sensor, membrane potential fluorescence | 73,000 compounds, 2.5% hits | AID 938; also: nearly all actives have a fitted effect of over 55% in size
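Counterscreen for endogenous-receptor signalling: CNG-channel HEK 293 cells report cAMP rise by membrane depolarization. After 60 min dye equilibration with 100 uM RO 20-1724, compounds incubated 30 min before bottom-read fluorescence at 590 nm.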
CRE Fsk mod: modulators of forskolin-stimulated CRE signaling in CHO cells. CHO CRE-bla reporter (cAMP response element driving beta-lactamase), forskolin EC10, beta-lactamase ratio. Potency, µM (series often up to 38.2 µM), usual class: activators. 71,000 compounds, 2.5% hits. AID 662; active = well fitted activation curve with a large enough effect in the signal ratio, with a control signal flat, not every such curve was filed as active; inconclusive = small, poorly fitted or top-dose-only effect, or effect the other way, or a change in a side signal; the % refers to the signal ratio
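CRE-bla CHO cells stimulated with EC10 NKH 477 (water-soluble forskolin) and compound titrations, 3 h at 37C; beta-lactamase read with CCF4 after 2 h at room temperature. Activity from 460/530 nm emission ratio, AC50 values for positive or negative modulation.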
Caspase-1 inhib: blocks human caspase-1 allosterically or competitively; P29466; Caspase-1 enzyme, Ac-WEHD-AFC fluorogenic rate; Potency, µM (highest dose often 57.5 µM), actives largely listed as inhibitors; 75,000 compounds, 0.03% hits; AID 900
Hits are given with their value; n = inactive; u = inconclusive; x = no result given; [ ] = remark or other dose. In the library only some 5% were active in any assay of this set; here they are far more common. Unless noted, calls follow the shape of the dose curve; as a rule, active = well fitted curve in the direction sought with a large enough effect; inconclusive = small, poorly fitted or top-dose-only effect, or another doubt; inactive = no such curve, though single readings can be large; an effect the other way counts as inactive or inconclusive.

SMILES	Casp7 inh	USP2a inhib	TSHR ag	HEK293 cAMP cs	CRE Fsk mod	Caspase-1 inhib
CN(C)c1nc(OCCOC(=O)c2ccccc2)nc(N(C)C)n1	n	n	n	n	5µM	n
C/C=C(/C)C(=O)OC1C(OC(C)=O)[C@@]2(CO)C(O)C[C@@]3(C)C(=CCC4[C@@]5(C)CCC(OC6OC(C(=O)O)[C@@H](O[C@@H]7OC(CO)C(O)C(O)C7O)C(O)[C@H]6O[C@@H]6OC(CO)C(O)C(O)C6O)[C@](C)(CO)C5CC[C@@]43C)C2CC1(C)C (stereo partly specified)	n	n	x	x	x	n
Cc1ccccc1OCc1nc2ccccc2c(=O)n1/N=C/c1ccco1	n	n	u	16µM	n	n
O=C(Cn1nc(Cc2cccnc2)c2ccccc2c1=O)N1CCN(c2ccccn2)CC1	n	x	n	n	n	n
COc1ccc(CNc2ncnc3ccc(-c4cccc(NS(C)(=O)=O)c4)cc23)c(OC)c1	n	u	n	n	u	n
COC(=O)CNC(=O)[C@@]1(Cc2ccccc2)C=C[C@@H](C)N1C(=O)c1ccccc1	n	x	u	u	n	n
O=c1c2ccccc2nc(-c2ccco2)n1/N=C/c1ccco1	n	n	n	n	10µM	n
CC(C)N(Cc1nc(-c2ccccc2)no1)C(=O)COc1ccccc1	n	x	x	n	n	n
O=C1C=C(N2CCN(c3ccccn3)CC2)C(=O)c2c(O)ccc(O)c21	n[11.5 µM]	x	u	n[11.4 µM]	3.16µM	n[11.5 µM]
CC(C)(C)c1ccc(OC2C(O)COC2/C=C/C#Cc2ccccc2)cc1 (stereo unspecified)	n[11.5 µM]	x	n[11.4 µM]	n[11.4 µM]	x	n[11.5 µM]
CCC(=O)Nc1cccc(NC(=O)CSc2nnc(C(C)C)n2CC)c1	n	n	u	13µM	u	n
COC(=O)c1ccc(C(NC(=O)OCc2ccccc2)/C(I)=C/[C@@H](C)C(=O)NCc2ccc(OC)c(O)c2)cc1 (stereo partly specified)	n	x	25.1µM	n	n	n
CO[C@H]1COC(=O)[C@@H](CCSC)NC(=O)C/C=C\[C@@H](C)COC(=O)[C@@H](OCc2ccccc2)/C=C\[C@@H]1C	n[11.5 µM]	x	n[11.4 µM]	n[11.4 µM]	x	n[11.5 µM]
COc1cccc(Oc2c(C)oc3c(CN4CCOCC4)c(O)ccc3c2=O)c1	n	n	n	n	n	n
CCN1C(=O)c2cccc3c(S(=O)(=O)Nc4nc(C)cs4)ccc1c23	n	n	n	n	15.8µM	n
CCOC(=O)c1cc(C#N)c(SCc2ccc(C#N)cc2)nc1C	n	n	u	31.6µM	u	n
CC1(C)Cc2ccccc2-c2nnc(SCC(=O)Nc3nc4ccccc4s3)n21	n	n	u	5µM	4µM	n
Nc1nc(N)c(CCCCc2ccccc2)c(N)n1	n[11.5 µM]	x	n[11.4 µM]	n[11.4 µM]	n[7.6 µM]	n[11.5 µM]
O=c1c(-c2ccc(Cl)cc2)nc2cnc(N3CCNCC3)nc2n1CCc1ccccc1	u	n	n	n	u	x
CC(CCc1nc2ccccc2s1)(c1ccc(O)cc1)c1ccc(O)cc1	n[11.5 µM]	x	n[11.4 µM]	n[11.4 µM]	n[7.6 µM]	n[11.5 µM]
c1ccc2c(c1)Cc1cc3ccccc3nc1-2	n	x	u	20µM	u	n
CCNc1nc(OC)nc(Oc2ccc(=O)n(-c3ccccc3)n2)n1	n	n	n	n	u	n
COC(=O)c1ccc(CSc2nc(C)nc3c2c(=O)n(C)c(=O)n3C)o1	n	x	u	25µM	2µM	n
CCOC(=O)c1ccc(Oc2nc(NC)nc(SC)n2)cc1	n	n	n	n	n	n
CC(C)(C)[Si](C)(C)c1c2c(nc3ccc(OCc4ccccc4)cc13)-c1cccc(=O)n1C2	n	x	n	n	7.94µM	n
SMILES	Casp7 inh	USP2a inhib	TSHR ag	HEK293 cAMP cs	CRE Fsk mod	Caspase-1 inhib
CCCN1Cc2cccc(C(N)=O)c2C1=O	n	n	n[11.4 µM]	n	n	n
COc1cc(-c2noc(-c3ccco3)n2)cc(OC)c1OC	n	n	u	n	15.8µM	n
O=C1CSC(c2cn(-c3ccccc3)nc2-c2cccs2)N1CC1CCCO1 (stereo unspecified)	n	n	10µM	n	u	n
Cn1cccc1C(=O)N1CCC[C@@]2(CCN(Cc3cc(C(F)(F)F)cc(C(F)(F)F)c3)C2)C1	n	n	u	12.6µM	u	n
Cc1nc(C)c(C(=O)Nc2ccccc2)s1	n	n	n	n	n	n
CC1CCN(CC(=O)Nc2sc3c(c2C#N)CCC3)CC1	n	n	u	7.94µM	n	n
Cc1nc(SCC(=O)Nc2cc(C)on2)c2c(=O)n(C)c(=O)n(C)c2n1	n	x	n	n	2µM	n
Cc1nc(Nc2ccc3c(c2)OCCO3)c2oc3ccccc3c2n1	n	n	x	n	u	n
CC12C=C(/C=C/c3ccc(Br)cc3)C(C)(C1)C(c1ccc(Br)cc1)CC2=O (stereo unspecified)	n[11.5 µM]	x	n[11.4 µM]	n[11.4 µM]	x	n[11.5 µM]
CN1Cc2sc(N)c(C#N)c2CC1(C)C	u	n	n	n	10µM	x
CCCc1c(OCCCOc2ccc(OCC(=O)O)cc2)ccc(C(C)=O)c1O	n	n	n	n	2.51µM	n
CCC(C)C1C(C#N)=C(N)Oc2n[nH]c(-c3ccccc3)c21 (stereo unspecified)	n	x	u	25µM	n	n
